This note sets out measurements from publication PMC7862700, “An all-to-all approach to the identification of sequence-specific readers for epigenetic DNA modifications on cytosine”.

Test in all cases: DAPPL (digital affinity profiling via proximity ligation, sequencing); 10 mM Tris-HCl pH 7.5, 50 mM NaCl, 1 mM DTT, 4% glycerol, room temperature, 30 min; GST-TFs on glutathione beads, 16-mer random dsDNA library, 0.1% formaldehyde crosslink after washing; high values mean tight binding
One test has as its target T1, FEV (Homo sapiens, UniProt Q99581 1-238).
T1 sequence: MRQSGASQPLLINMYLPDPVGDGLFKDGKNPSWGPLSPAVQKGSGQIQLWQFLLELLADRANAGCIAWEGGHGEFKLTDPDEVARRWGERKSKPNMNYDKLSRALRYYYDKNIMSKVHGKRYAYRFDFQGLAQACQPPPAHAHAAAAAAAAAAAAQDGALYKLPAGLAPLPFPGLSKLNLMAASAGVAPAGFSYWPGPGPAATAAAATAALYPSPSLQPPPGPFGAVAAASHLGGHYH
As to conditions: protein: recombinant; tags: N-terminal GST; dsDNA, one strand shown. A digest of the protocol:
(§1)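 Human transcription factors were made in yeast as GST fusions, captured on glutathione beads and barcoded with DNA. With a tag-only sample included, the pool was incubated with 200 nmole of a random double-stranded 16-mer DNA library in Tris/NaCl/DTT/glycerol buffer at room temperature for 30 min, then crosslinked with 0.1% formaldehyde after washing, ligated by proximity, amplified and sequenced. For binding signal, each hexamer's read frequency for a factor is divided by its frequency for the tag-only sample.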

The target of a further test is ETV5 (Homo sapiens, UniProt P41161 1-510). As to conditions: protein: recombinant; tags: N-terminal GST; dsDNA, one strand shown. An outline of the steps:
as §1

For a further test, the target named is HSF1 (Homo sapiens, UniProt Q00613 1-529). As to conditions: protein: recombinant; tags: N-terminal GST; chain copies: 3; dsDNA, one strand shown. An outline of the steps: as §1
The target of the next test is T2, SPIC (Homo sapiens, UniProt Q8N5J4 1-248).
T2 sequence: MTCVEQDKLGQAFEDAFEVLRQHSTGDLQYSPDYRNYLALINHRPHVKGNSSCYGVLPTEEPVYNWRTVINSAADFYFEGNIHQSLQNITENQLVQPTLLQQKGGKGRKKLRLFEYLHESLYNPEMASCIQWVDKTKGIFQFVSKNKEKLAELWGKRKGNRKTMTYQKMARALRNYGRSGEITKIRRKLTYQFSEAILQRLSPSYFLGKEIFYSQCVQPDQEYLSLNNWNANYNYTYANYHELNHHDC
As to conditions: protein: recombinant; tags: N-terminal GST; dsDNA, one strand shown. An outline of the steps:
as §1

The target in another test is ELF4 (Homo sapiens, UniProt Q99607 1-663). As to conditions: protein: recombinant; tags: N-terminal GST; dsDNA, one strand shown. A digest of the protocol: as §1
In a further test the target is T3, ELK4 (Homo sapiens, UniProt P28324-2 1-405).
T3 sequence: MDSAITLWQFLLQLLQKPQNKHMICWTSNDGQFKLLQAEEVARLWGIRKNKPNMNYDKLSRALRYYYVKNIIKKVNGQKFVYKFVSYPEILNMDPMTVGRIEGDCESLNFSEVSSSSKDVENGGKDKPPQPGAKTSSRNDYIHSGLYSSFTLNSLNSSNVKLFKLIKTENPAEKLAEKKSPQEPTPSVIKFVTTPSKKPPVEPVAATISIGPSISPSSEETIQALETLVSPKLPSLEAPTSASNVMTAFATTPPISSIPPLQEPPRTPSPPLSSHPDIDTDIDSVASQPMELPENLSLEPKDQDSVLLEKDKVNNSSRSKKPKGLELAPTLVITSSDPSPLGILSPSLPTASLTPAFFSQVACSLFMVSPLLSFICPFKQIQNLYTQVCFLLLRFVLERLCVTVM
As to conditions: protein: recombinant; tags: N-terminal GST; dsDNA, one strand shown. A digest of the protocol: as §1

Another test addresses T4, ETV2 (Homo sapiens, UniProt O00321 1-342).
T4 sequence: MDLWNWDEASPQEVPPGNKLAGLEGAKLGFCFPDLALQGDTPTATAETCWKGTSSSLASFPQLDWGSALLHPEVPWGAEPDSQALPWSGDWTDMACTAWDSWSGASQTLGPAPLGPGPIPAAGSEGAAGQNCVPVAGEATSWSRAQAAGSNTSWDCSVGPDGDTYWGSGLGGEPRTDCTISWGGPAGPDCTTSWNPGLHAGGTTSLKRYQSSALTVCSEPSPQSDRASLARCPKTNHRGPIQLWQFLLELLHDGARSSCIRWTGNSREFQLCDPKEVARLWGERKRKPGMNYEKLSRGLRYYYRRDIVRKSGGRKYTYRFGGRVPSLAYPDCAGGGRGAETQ
As to conditions: protein: recombinant; tags: N-terminal GST; dsDNA, one strand shown. An outline of the steps: as §1

The next test addresses T5, ELF3 (Homo sapiens, UniProt P78545 1-371).
T5 sequence: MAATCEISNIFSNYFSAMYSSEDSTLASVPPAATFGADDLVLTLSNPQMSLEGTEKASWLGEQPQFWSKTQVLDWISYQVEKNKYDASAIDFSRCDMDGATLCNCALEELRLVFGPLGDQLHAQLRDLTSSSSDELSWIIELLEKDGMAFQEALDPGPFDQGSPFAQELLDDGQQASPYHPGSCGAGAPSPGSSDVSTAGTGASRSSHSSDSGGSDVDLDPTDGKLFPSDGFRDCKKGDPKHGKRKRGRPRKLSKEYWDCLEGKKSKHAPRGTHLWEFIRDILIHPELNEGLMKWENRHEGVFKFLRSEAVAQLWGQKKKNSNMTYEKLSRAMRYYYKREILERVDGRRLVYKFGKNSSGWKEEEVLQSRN
As to conditions: protein: recombinant; tags: N-terminal GST; dsDNA, one strand shown. A digest of the protocol: as §1

Another test concerns the target CRX (Homo sapiens, UniProt O43186 1-299). As to conditions: protein: recombinant; tags: N-terminal GST; dsDNA, one strand shown. An outline of the steps: as §1
In the next test the target is ETV1 (Homo sapiens, UniProt P50549 1-477). As to conditions: protein: recombinant; tags: N-terminal GST; dsDNA, one strand shown. A digest of the protocol:
as §1

The next test deals with T6, ERF (Homo sapiens, UniProt P50548 1-548).
T6 sequence: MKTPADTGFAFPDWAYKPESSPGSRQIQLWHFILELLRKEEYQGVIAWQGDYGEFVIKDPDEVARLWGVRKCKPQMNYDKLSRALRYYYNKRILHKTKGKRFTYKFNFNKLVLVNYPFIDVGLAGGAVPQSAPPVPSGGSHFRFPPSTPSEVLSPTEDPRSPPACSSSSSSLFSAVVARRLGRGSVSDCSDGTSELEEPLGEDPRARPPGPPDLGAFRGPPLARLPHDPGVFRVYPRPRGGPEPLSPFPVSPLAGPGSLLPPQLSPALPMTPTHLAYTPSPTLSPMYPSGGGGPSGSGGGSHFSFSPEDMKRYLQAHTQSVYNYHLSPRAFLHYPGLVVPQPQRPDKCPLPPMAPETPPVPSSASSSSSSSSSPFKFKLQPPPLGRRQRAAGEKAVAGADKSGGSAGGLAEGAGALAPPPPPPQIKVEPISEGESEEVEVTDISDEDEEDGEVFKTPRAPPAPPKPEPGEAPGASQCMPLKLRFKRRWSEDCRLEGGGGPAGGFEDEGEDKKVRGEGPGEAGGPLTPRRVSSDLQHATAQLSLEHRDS
As to conditions: protein: recombinant; tags: N-terminal GST; dsDNA, one strand shown. An outline of the steps:
as §1

Another test addresses T7, ETV3L (Homo sapiens, UniProt Q6ZN32 1-361).
T7 sequence: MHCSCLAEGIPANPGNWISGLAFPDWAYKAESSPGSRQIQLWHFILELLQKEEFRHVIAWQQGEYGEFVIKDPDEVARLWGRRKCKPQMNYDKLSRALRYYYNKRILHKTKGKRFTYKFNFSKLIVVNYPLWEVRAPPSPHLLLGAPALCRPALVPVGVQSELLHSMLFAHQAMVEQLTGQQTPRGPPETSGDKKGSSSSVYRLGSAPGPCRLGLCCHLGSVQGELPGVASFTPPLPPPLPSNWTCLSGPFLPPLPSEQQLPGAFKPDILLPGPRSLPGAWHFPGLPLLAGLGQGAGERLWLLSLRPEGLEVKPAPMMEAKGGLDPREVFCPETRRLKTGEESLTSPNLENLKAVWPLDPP
As to conditions: protein: recombinant; tags: N-terminal GST; dsDNA, one strand shown. A digest of the protocol: as §1

A further test concerns the target T8, ETS2 (Homo sapiens, UniProt P15036 1-469).
T8 sequence: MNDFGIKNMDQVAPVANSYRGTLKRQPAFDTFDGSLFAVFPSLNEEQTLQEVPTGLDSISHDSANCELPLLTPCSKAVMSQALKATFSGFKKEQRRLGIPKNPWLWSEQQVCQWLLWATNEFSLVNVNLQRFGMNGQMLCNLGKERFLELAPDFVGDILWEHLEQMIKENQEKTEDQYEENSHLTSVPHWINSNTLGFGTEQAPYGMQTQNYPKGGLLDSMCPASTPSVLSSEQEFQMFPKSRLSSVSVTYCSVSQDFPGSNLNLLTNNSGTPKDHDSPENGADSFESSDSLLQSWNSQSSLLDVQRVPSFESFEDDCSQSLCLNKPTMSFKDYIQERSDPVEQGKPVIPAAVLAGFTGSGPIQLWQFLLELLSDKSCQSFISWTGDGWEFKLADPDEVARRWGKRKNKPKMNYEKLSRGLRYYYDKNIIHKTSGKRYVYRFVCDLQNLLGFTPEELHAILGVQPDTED
As to conditions: protein: recombinant; tags: N-terminal GST; dsDNA, one strand shown. An outline of the steps:
as §1

The target of another test is T9, SPDEF (Homo sapiens, UniProt O95238 1-335).
T9 sequence: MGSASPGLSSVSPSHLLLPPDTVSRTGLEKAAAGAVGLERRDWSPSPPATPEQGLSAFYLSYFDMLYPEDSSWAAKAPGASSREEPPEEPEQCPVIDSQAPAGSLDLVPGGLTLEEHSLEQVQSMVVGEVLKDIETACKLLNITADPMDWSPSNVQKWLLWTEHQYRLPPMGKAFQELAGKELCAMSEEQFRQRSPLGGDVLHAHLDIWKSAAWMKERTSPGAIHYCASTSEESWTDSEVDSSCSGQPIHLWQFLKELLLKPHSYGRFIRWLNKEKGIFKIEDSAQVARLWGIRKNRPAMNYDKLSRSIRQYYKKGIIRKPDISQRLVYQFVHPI
As to conditions: protein: recombinant; tags: N-terminal GST; dsDNA, one strand shown. An outline of the steps: as §1

A further test addresses T10, ETV7 (Homo sapiens, UniProt Q9Y603 1-341).
T10 sequence: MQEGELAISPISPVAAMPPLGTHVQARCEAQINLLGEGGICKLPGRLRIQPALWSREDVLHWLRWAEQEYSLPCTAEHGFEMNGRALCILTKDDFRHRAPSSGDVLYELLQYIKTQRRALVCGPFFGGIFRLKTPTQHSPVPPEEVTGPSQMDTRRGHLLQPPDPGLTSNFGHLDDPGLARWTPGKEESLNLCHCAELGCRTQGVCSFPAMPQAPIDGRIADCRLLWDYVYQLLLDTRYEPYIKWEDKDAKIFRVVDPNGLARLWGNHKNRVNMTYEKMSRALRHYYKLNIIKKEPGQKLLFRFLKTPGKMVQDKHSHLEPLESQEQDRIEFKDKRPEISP
As to conditions: protein: recombinant; tags: N-terminal GST; dsDNA, one strand shown. A digest of the protocol: as §1

A further test concerns the target T11, ELF5 (Homo sapiens, UniProt Q9UKW6-2 1-255).
T11 sequence: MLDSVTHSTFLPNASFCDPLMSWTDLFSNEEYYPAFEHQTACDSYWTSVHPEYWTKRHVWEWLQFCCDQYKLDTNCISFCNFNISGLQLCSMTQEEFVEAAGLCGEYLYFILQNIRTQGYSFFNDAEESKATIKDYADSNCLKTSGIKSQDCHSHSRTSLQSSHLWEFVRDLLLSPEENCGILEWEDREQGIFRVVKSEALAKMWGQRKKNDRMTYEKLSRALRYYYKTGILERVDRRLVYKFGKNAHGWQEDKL
As to conditions: protein: recombinant; tags: N-terminal GST; dsDNA, one strand shown. A digest of the protocol: as §1

For the next test, the target named is T12, ETV3 (Homo sapiens, UniProt P41162-2 1-143).
T12 sequence: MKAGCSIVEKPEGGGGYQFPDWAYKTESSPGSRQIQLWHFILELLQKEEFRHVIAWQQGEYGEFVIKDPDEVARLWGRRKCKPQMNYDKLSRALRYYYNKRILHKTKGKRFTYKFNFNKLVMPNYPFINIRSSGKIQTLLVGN
As to conditions: protein: recombinant; tags: N-terminal GST; dsDNA, one strand shown. A digest of the protocol:
as §1

A further test addresses ETV6 (Homo sapiens, UniProt P41212 1-452). As to conditions: protein: recombinant; tags: N-terminal GST; dsDNA, one strand shown. A digest of the protocol: as §1

Chain of ETV6 (P41212 whole entry): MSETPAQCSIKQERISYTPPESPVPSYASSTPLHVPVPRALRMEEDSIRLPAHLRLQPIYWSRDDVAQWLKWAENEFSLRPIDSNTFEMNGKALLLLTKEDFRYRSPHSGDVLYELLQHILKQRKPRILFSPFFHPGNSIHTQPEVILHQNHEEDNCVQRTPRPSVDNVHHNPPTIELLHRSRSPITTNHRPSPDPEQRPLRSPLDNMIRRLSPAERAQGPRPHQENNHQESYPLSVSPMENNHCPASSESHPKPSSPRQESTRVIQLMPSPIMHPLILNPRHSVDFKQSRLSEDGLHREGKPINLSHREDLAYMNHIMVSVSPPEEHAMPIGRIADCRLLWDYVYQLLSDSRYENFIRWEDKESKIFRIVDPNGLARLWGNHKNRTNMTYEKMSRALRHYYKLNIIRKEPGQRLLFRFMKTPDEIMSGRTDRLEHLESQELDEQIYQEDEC
Chain of ETV1 (P50549 whole entry): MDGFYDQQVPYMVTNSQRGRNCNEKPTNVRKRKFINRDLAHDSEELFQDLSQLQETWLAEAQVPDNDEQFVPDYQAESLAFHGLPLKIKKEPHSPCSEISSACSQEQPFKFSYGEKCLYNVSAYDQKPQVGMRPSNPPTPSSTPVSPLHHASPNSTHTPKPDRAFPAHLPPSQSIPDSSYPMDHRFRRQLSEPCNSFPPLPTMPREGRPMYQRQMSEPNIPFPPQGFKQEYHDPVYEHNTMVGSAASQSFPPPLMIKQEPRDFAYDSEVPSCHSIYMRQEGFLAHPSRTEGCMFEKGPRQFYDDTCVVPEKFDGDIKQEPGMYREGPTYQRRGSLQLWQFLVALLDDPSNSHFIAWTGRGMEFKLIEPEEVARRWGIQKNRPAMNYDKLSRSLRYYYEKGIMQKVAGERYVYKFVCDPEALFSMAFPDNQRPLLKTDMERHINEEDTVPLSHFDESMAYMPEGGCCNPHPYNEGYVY
Chain of HSF1 (Q00613 whole entry): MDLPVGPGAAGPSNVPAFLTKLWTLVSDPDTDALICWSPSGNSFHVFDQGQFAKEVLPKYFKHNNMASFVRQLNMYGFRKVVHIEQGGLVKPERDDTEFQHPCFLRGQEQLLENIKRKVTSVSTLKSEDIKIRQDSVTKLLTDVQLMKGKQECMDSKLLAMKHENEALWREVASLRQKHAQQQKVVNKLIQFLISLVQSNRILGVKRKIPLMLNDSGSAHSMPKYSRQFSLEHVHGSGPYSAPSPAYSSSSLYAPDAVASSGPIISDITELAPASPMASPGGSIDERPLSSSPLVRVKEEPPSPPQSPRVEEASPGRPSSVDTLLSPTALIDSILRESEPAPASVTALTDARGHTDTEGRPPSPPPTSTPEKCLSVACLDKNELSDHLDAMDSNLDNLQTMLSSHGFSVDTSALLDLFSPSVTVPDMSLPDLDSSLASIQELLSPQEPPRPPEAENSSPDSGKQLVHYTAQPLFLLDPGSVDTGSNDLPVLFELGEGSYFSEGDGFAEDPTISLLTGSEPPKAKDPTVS
Chain of ETV5 (P41161 whole entry): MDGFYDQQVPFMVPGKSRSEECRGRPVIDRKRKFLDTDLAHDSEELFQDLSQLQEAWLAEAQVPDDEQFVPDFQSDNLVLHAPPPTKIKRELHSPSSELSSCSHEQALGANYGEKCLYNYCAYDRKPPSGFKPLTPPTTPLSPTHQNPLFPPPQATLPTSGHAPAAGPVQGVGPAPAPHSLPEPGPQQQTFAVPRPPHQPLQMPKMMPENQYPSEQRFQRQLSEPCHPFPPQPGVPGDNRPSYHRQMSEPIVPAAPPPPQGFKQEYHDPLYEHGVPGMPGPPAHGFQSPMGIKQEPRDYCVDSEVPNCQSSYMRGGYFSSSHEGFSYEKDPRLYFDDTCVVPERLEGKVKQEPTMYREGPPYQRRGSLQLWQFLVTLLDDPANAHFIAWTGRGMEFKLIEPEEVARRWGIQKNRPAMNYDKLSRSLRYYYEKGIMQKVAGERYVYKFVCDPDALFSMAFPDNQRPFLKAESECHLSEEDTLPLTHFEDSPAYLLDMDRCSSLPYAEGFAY
Chain of CRX (O43186 whole entry): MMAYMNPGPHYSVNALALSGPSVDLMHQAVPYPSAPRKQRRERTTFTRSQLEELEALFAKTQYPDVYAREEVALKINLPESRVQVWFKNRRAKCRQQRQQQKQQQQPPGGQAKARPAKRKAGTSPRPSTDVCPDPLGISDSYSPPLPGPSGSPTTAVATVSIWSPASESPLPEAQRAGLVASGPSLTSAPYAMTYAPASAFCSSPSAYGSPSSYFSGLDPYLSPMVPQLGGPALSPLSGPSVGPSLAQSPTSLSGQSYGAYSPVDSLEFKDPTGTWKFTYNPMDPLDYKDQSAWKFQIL
Chain of ELF4 (Q99607 whole entry): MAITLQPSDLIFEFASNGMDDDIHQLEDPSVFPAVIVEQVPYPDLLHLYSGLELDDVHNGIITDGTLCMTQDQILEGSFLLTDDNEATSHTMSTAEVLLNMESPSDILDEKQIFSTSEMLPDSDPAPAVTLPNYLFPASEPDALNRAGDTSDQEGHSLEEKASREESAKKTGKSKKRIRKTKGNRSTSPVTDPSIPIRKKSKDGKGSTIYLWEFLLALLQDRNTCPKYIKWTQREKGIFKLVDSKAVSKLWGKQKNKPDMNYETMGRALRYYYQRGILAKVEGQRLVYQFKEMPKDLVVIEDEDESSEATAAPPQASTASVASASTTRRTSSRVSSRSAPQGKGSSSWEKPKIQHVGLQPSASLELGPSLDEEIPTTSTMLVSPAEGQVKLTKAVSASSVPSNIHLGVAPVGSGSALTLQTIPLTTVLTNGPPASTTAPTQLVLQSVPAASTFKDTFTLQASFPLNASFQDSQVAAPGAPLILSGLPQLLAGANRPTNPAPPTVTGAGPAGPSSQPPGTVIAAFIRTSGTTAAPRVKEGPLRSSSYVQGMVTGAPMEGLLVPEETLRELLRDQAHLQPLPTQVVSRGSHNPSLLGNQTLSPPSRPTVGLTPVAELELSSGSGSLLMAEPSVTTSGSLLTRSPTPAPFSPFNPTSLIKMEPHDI

Turning to CTGCGC, the binding signal with FEV was 1.38 fold enrichment (6-mer frequency, TF over GST control); with ETV5, 1.34 fold enrichment (6-mer frequency, TF over GST control); with HSF1, 1.1 fold enrichment (6-mer frequency, TF over GST control); in the test with SPIC, 1.22 fold enrichment (6-mer frequency, TF over GST control); in the test with ELF4 it was 1.32 fold enrichment (6-mer frequency, TF over GST control); in the test with ELK4 it was 1.2 fold enrichment (6-mer frequency, TF over GST control). The binding signal in the test with ETV2 was 1.46 fold enrichment (6-mer frequency, TF over GST control); with ELF3, 1.27 fold enrichment (6-mer frequency, TF over GST control); in the test with CRX, 1.11 fold enrichment (6-mer frequency, TF over GST control); with ETV1 it was 1.58 fold enrichment (6-mer frequency, TF over GST control); with ERF, 1.34 fold enrichment (6-mer frequency, TF over GST control); with ETV3L, 1.33 fold enrichment (6-mer frequency, TF over GST control). The binding signal with ETS2 is 1.46 fold enrichment (6-mer frequency, TF over GST control); with SPDEF, 1.12 fold enrichment (6-mer frequency, TF over GST control); with ETV7, 1.23 fold enrichment (6-mer frequency, TF over GST control); with ELF5, 1.26 fold enrichment (6-mer frequency, TF over GST control); in the test with ETV3 it was 1.32 fold enrichment (6-mer frequency, TF over GST control); in the test with ETV6, 1.27 fold enrichment (6-mer frequency, TF over GST control).
